From PubChem BioAssay (NCI)
Values joined by “and” are separate entries in the source; they are usually repeats but may differ in a detail not shown here. Equal entries are not always repeated. About 79,000 compounds went through this panel and 15% of them were active in at least one assay; those are over-represented in the sample as a whole. A number with no mark means an inactive call. Active and inactive are the calls of the source. No stated cut-off is given here; in the data, active means growth inhibition above about 70%; inactive means the rest.

Columns and labels:
[1] = NCI Yeast Anticancer Drug Screen. Data for the rad50 strain (AID 155);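 further: 0% = growth of vehicle-only cultures of the same strain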; conditions: S. cerevisiae rad50 strain growth inhibition, active compounds read high
Summary of the method: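 Yeast carrying a defined DNA repair defect were exposed to test compounds, and growth was compared with vehicle-treated controls to give percent inhibition.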

[2] = NCI Yeast Anticancer Drug Screen. Data for the mec2-1 strain (AID 157); conditions: S. cerevisiae mec2-1 strain, active compounds read high
Summary of the method: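 Readout is yeast growth inhibition, normalised to vehicle-treated controls, in the mec2-1 strain exposed to compound.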

[3] = NCI Yeast Anticancer Drug Screen. Data for the sgs1 mgt1 strain (AID 161);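 further: 0% = growth of cultures given vehicle only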; conditions: S. cerevisiae sgs1 mgt1 strain, active compounds read high
Summary of the method: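 Compounds are added to genetically altered yeast, and growth is compared with cultures given vehicle alone to give percent inhibition.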

[4] = NCI Yeast Anticancer Drug Screen. Data for the cln2 rad14 strain (AID 165);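 further: 0% = growth equal to vehicle treated cultures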; conditions: S. cerevisiae cln2 rad14 strain, active compounds read high
Summary of the method: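 Relative to vehicle controls, growth inhibition of compound-treated cln2 rad14 yeast was recorded.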

[5] = NCI Yeast Anticancer Drug Screen. Data for the bub3 strain (AID 167); conditions: S. cerevisiae bub3 mutant strain, active compounds read high
Summary of the method: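 Compounds were applied to a genetically altered yeast strain carrying a cell-cycle control defect. Growth inhibition was scored against vehicle-treated controls.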

[6] = NCI Yeast Anticancer Drug Screen. Data for the mlh1 rad18 strain (AID 175); conditions: S. cerevisiae mlh1 rad18 strain growth inhibition, active compounds read high
Summary of the method: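 Test agents were incubated with a yeast strain of defined genotype (DNA damage repair defect). Inhibition of growth was derived by comparison with vehicle-exposed cultures.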

[7] = at 5.0 µM (retest, dose inferred, filed as 0.5)
[8] = at 50.0 µM (retest, dose inferred, filed as 5.0)

| Structure (SMILES) | growth inhibition [1, 7] | growth inhibition [1, 8] | growth inhibition ([1]; at 50.0 µM) | growth inhibition [2, 7] | growth inhibition [2, 8] | growth inhibition ([2]; at 50.0 µM) | growth inhibition [3, 7] | growth inhibition [3, 8] | growth inhibition ([3]; at 50.0 µM) | growth inhibition [4, 7] | growth inhibition [4, 8] | growth inhibition ([4]; at 50.0 µM) | growth inhibition [5, 7] | growth inhibition [5, 8] | growth inhibition ([5]; at 50.0 µM) | growth inhibition [6, 7] | growth inhibition [6, 8] | growth inhibition ([6]; at 50.0 µM) |
| --- | --- | --- | --- | --- | --- | --- | --- | --- | --- | --- | --- | --- | --- | --- | --- | --- | --- | --- |
| CNCC(O)c1cn(C)c2ccccc12 (centres undefined) | 4% | 0% | 45% | 4% | 3% | 20.6% | 3% | 5% | 25.1% | 6% | 2% | 22.1% | 4% | 0% | 48.9% | 0% | -2% | 40.9% |
| CCNc1ncc2ccccc2c1-c1ccc(N2CCN(CCCl)CC2)cc1 | 15% | 93% (active) | 97.8% (active) | 13% | 89% (active) | 74% (active) | 11% | 97% (active) | 98.7% (active) | 2% | 90% (active) | 93.5% (active) | 13% | 95% (active) | 97.2% (active) | 8% | 97% (active) | 98% (active) |
| COC1=C(N2CC2)C(=O)C(OC)=C(N2CC2)C1=O | 95% (active) | 97% (active) | 98.3% (active) | 95% (active) | 98% (active) | 97.8% (active) | 90% (active) | 97% (active) | 98.2% (active) | 91% (active) | 98% (active) | 98.8% (active) | 49% | 98% (active) | 97.1% (active) | 96% (active) | 98% (active) | 97.6% (active) |
| C=Cc1cc(OC)c2c(c1)c(=O)oc1c2cc(OC)c2c(O)ccc(C3OC(C)C(O)C(C)(O)C3O)c21 (centres undefined) | 96% (active) | 97% (active) | 90.8% (active) | 97% (active) | 97% (active) | 91.8% (active) | 97% (active) | 98% (active) | 90.3% (active) | 97% (active) | 97% (active) | 90.1% (active) | 97% (active) | 98% (active) | 89.4% (active) | 96% (active) | 96% (active) | 89.9% (active) |
| ClCCCCCl | 13% | -2% | 32.2% | -4% | -2% | 16.8% | 5% | -5% | -18.9% | 5% | -6% | 41% | 4% | 0% | -17.6% | 4% | -1% | 26.6% |
| COc1cc2c(c(OC)c1OC)-c1ccc(O)c(=O)cc1C(NC(C)=O)CC2 (centres undefined) | 1% | 3% | -26.1% | -1% | -8% | 17.3% | -15% | 16% | -1.4% | -21% | 8% | 45.5% | -7% | 6% | 1.05% | -9% | -2% | 59.6% |
| ClCCN(CCCl)c1ccc(CNCCCNCc2ccc(N(CCCl)CCCl)cc2)cc1 | -1% | 57% | 94.7% (active) | -13% | 7% | 49% | -12% | 41% | 99.1% (active) | -2% | 37% | 14.8% | -3% | 38% | 43% | 4% | 98% (active) | 99.2% (active) |
| CCCCC1C(=O)NC(=S)N(c2ccccc2)C1=O (centres undefined) | -4% | -1% | -1.75% | -3% | 11% | -1.25% | 3% | 17% | 7.5% | -2% | -7% | 34.2% | 0% | 4% | 11.1% | -9% | 1% | 13.8% |
| c1ccc(C(C(=Nc2ccc(Cc3ccc(N=C(C(c4ccccc4)c4ccccc4)N4CC4)cc3)cc2)N2CC2)c2ccccc2)cc1 | 5% | 86% (active) | 85.6% (active) | 42% | 59% | 92.5% (active) | 5% | 70% (active) | 94.1% (active) | 8% | 62% | 77.2% (active) | 5% | 87% (active) | 85.8% (active) | 11% | 71% (active) | 91.7% (active) |
| CC1(C)C(=O)C=CC2(C)C1CC(O)C1(C)C2CCC2(C)C(c3ccoc3)OC(=O)C3OC321 (centres undefined) | 15% | 16% | 86.8% (active) | 4% | 12% | 86.5% (active) | 11% | 52% | 82.7% (active) | 4% | 8% | 76.5% (active) | 3% | 12% | 82.2% (active) | 16% | 18% | 44.5% |
| Cc1cc(NCc2ccccc2)c2ccccc2[n+]1CCCCCCCCCC[n+]1c(C)cc(NCc2ccccc2)c2ccccc21 | 99% (active) | 99% (active) | 90.8% (active) | 100% (active) | 99% (active) | 92.2% (active) | 99% (active) | 99% (active) | 92% (active) | 98% (active) | 99% (active) | 91.1% (active) | 99% (active) | 99% (active) | 89.1% (active) | 97% (active) | 98% (active) | 86.2% (active) |
| CCC(C)c1cc([N+](=O)[O-])cc([N+](=O)[O-])c1O (centres undefined) | -137% | 39% | 79% (active) | -31% | 24% | 66.2% | -50% | 60% | 86% (active) | -9% | 44% | 69.9% | -58% | 19% | 80.1% (active) | -123% | 40% | 85.5% (active) |
| O=C1C=CC(=O)N1c1cccc2ccccc12 (tested in a mixture with another compound) | -1% | 1% | 10.3% | -39% | -1% | 2.7% | 0% | 2% | 9.1% | -1% | 3% | 15.8% | -8% | -5% | 61% | -1% | -1% | 12.2% |
| CCOP(=O)(OCC)Oc1ccc([N+](=O)[O-])cc1 | 8% | -5% | 0.55% | -10% | -13% | 2.65% | 12% | 16% | -7% | 6% | 7% | 38.7% | -4% | 14% | 9.8% | 13% | 4% | 3.55% |
| COc1cc(C[C@H]2c3cc(OC)c(OC)c(O)c3CCN2C)c(Oc2cc3c(cc2OC)-c2c(OC)c(OC)c(OC)c4c2C(C3)N(C)CC4)cc1OC (some centres undefined) (tested in a mixture with another compound) | -2% | 40% | 64.7% | -1% | 52% | 33.5% | -6% | 36% | 47.8% | -7% | 44% | 44.8% | 3% | 39% | 61.5% | -5% | 96% (active) | 80% (active) |
| CCOC(=O)C(NC(=O)C(Cc1ccc(N(CCCl)CCCl)cc1)NC(C)=O)C(C)C (centres undefined) | -4% | -9% | 17.5% and 11.7% | -1% | -1% | 11.3% and -1.25% | -5% | 7% | 37.2% and -1.2% | -1% | -2% | 67.7% and -2.95% | -2% | -2% | 19.1% and -22.9% | -4% | -1% | 18.9% and -0.25% |
| Cc1ccc(S(=O)(=O)OC2CCC3C4CC=C5CC(SC(=N)N)CCC5(C)C4CCC23C)cc1 (centres undefined) | 67% | 82% (active) | 47.9% | 37% | 28% | 29.6% | 96% (active) | 95% (active) | 94.1% (active) | 4% | 6% | 3% | 51% | 36% | 26.1% | 51% | 44% | 66.3% |
| CC12CCC(O)CC1CCC1C2CCC2(C)C1CC1CC(=O)OC12 (centres undefined) | 82% (active) | 98% (active) | 98.5% (active) | 58% | 98% (active) | 85.3% (active) | 83% (active) | 98% (active) | 99% (active) | 57% | 99% (active) | 98.8% (active) | 72% (active) | 98% (active) | 98.9% (active) | 85% (active) | 98% (active) | 97.2% (active) |
